Measured values as given in PubChem BioAssay (EPA / NIEHS).
Records with an inconclusive call do not appear. Activity calls are given as the source filed them. How the source made its calls: active means hit-call score of the fitted dose curve at least 0.9, where 1 is the maximum; inconclusive means response in the unintended direction; inactive means score below 0.9.

Target: Oxysterols receptor LXR-alpha (Homo sapiens) (UniProt Q13133)
Experiment: ATG_LXRa_TRANS: Attagene TRANS-FACTORIAL HepG2 Assay for human Liver X Receptor alpha (LXRa) (AID 2282980)
Settings: HepG2 Attagene TRANS reporter, LXRa transactivation
Description: ATG_TRANS is a cell-based, multiplexed-readout assay that uses HepG2, a human liver cell line, with measurements taken at 24 hours after chemical dosing in a 24-well plate.ATG_LXRa_TRANS is one of 30 assay component(s) measured or calculated from the ATG_TRANS assay. It is designed to make measurements of mRNA induction, a form of inducible reporter, as detected with fluorescence intensity signals by Reverse transcription polymerase chain reaction (RT-PCR) and Capillary electrophoresis technology.Data from the assay component ATG_LXRa_TRANS was analyzed into 1 assay endpoint. This assay endpoint, ATG_LXRa_TRANS, was analyzed in the positive analysis fitting direction relative to DMSO as the negative control and baseline of activity. Using a type of inducible reporter, measures of mRNA for gain-of-signal activity can be used to understand the reporter gene at the transcription factor-level as they relate to the gene NR1H3. Furthermore, this assay endpoint can be referred to as a primary readout, because this assay has produced multiple assay endpoints where this one serves a reporter gene function. To generalize the intended target to other relatable targets, this assay endpoint is annotated to the nuclear receptor intended target family, where the subfamily is non-steroidal.
Human liver HepG2 cells are transiently transfected with multiple reporter transcription units (MRTUs) in 6-well plates using FuGene 6 reagent (Roche; 3 ml FuGene/1 mg DNA). The MRTU constructs are regulated by a cis-regulating element (promoter). […] A major difference between the CIS and TRANS system is that in CIS activities of endogenous TFs are measured, whereas the TRANS assay evaluates changes in activities of exogenous, chimeric NR-Gal4 proteins. […] At the end of 24 hour incubation, total RNA was isolated using TriZol reagent (Invitrogen). The isolated RNA is then reverse-transcribed using oligo(dT) primer and Mo-MLV reverse transcriptase (Invitrogen) with DNAse I (Ambion) treatment for 30 min. The one-tenth of the produced cDNA was amplified by PCR using Taq DNA polymerase (Invitrogen) and two reporter sequence-specific primers. The PCR products were fluorescently labeled by primer extension with 6-arboxyfluorescein (6-FAM) 5'-labeled reporter sequence-specific primer (2 min at 95 C, 20 s at 68 C and 10 min at 72 C) and these products were digested with 5U of HpaI (New England Biolabs) for 2h at 37 C. The fragments were purified using Qiaquick PCR columns (Qiagen), analyzed on an ABI 3130xL genetic analyzer (Applied Biosystems) with peak positions identified by using a set of X-rhodamine (ROX)-labeled MapMarker1000 molecular weight standards (BioVentures). The raw capillary electrophoresis data was processed using Attagraph software (Attagene).

Sequence of Oxysterols receptor LXR-alpha (Homo sapiens) (Q13133 whole entry, looked up): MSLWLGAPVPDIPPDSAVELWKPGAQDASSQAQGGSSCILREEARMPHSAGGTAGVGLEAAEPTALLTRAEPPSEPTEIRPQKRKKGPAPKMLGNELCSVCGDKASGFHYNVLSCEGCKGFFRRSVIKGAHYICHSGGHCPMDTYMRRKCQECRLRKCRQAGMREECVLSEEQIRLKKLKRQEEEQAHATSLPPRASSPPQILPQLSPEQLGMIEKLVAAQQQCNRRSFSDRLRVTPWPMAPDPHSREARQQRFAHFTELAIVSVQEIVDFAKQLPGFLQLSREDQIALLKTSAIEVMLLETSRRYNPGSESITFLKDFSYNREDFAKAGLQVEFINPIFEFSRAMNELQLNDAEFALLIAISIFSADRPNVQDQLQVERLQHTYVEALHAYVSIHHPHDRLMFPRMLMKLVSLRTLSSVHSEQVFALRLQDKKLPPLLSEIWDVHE

Row | SMILES | outcome
1 | CCC(=O)C1CC(C(C)C)CC=C1C (stereo not given) | inactive
2 | CCCCCCCCCCCCCC(=O)OC(C)C | inactive
3 | COc1cc(O)c(C(=O)c2ccccc2)cc1S(=O)(=O)O | inactive
4 | N#CC1(N)CCCCC1 | inactive
5 | CC(C)c1ccc(O)c(C(C)C)c1 | inactive
6 | Cc1noc(NS(=O)(=O)c2ccc(N)cc2)c1C | inactive
7 | CC(C)c1cccc(C(C)C)c1N | inactive
8 | CCC[Si](OC)(OC)OC | inactive
9 | Cn1ccnc1 | inactive
10 | Cc1ccc(C)c(OCCCC(C)(C)C(=O)O)c1 | inactive
11 | C1CCSC1 | inactive
12 | CCCCCC(=O)OCC | inactive
13 | CC(=O)C(C)C | inactive
14 | CCOC(=O)OC(=O)OCC | inactive
15 | CCCCCCCCCCCCc1ccc(O)cc1 | inactive
16 | CN(C)c1ccc2nc3ccc(=[N+](C)C)cc-3sc2c1 | inactive
17 | COc1cc(C)ccc1O | inactive
18 | CCCCOCC(C)O (stereo not given) | inactive
19 | C=C(C)C1CC=C(C)CC1 (stereo not given) | inactive
20 | CCCCCCCCCCCCCCCCCCOS(=O)(=O)O | inactive

Row | SMILES | outcome
21 | O=S(=O)(O)c1ccc(N=Nc2c(O)ccc3ccccc23)cc1 | inactive
22 | C=C[Si](OCCOC)(OCCOC)OCCOC | inactive
23 | CCCCCCCCC(CO)CCCCCC (stereo not given) | inactive
24 | CCCCC1CCC(=O)O1 (stereo not given) | inactive
25 | CC1(C)C(=O)N(CO)C(=O)N1CO | inactive
26 | O=C1CCCCC1C1CCCCC1 (stereo not given) | inactive
27 | CCc1cccc(C)c1N(C(=O)CS(=O)(=O)O)C(C)COC (stereo not given) | inactive
28 | CCOC(=O)C1=NN(c2ccc(Cl)cc2Cl)C(C)(C(=O)OCC)C1 (stereo not given) | inactive
29 | O=C(O)c1cc(O)c2ccccc2c1O | inactive
30 | C=C[C@@]1(C)CC(=O)[C@]2(O)[C@@]3(C)[C@@H](O)CCC(C)(C)[C@@H]3[C@H](O)[C@H](OC(C)=O)[C@@]2(C)O1 | inactive
31 | CC(C)=CCCC(C)=CC#N | inactive
32 | O=C(O)CCC(=O)O | inactive
33 | C=CC(=O)O[C@H]1C[C@@H]2CC[C@@]1(C)C2(C)C | inactive
34 | CCC(C)N (stereo not given) | inactive
35 | CCCC(CC)c1ccccc1 (stereo not given) | inactive
36 | NNS(=O)(=O)c1ccc(Oc2ccc(S(=O)(=O)NN)cc2)cc1 | inactive
37 | CC1=CC(C)C(C=O)CC1 (stereo not given) | inactive
38 | CCCCNS(=O)(=O)c1ccccc1 | inactive
39 | CC(=O)CCC=C(C)C | inactive
40 | CC1C(C)(C)C2=C(C(=O)CCC2)C1(C)C (stereo not given) | inactive
